Consider 8 compounds from PubChem BioAssay.

Calls of active or inactive are those of the source.

Assay [1] in a line: optical density shifts of acrAB sulA E. coli – strain DRC41, OD650, 48 h, E. coli filamentation inducer project, primary screen (AID 1152).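 Further: E. coli MC1000 strain DRC41 lacking acrAB efflux pump and sulA.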 To be noted: higher = more signal, called active from +8 up or from −8 down.
Assay [2] in a line: probe aLefty1 binding on compound microarray – biochemical, small-molecule microarray, 635/667 nm fluorescence, primary screen (AID 1153).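 Further: score merges spot fluorescence with signal-to-noise ratio from the scanned slide images.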 The following applies: higher = more signal.
A short description of assay [3]: plasmodial surface anion channel blockers, osmotic lysis – cell-based, P. falciparum Indochina, OD700, 1 h, primary screen (AID 1154). To be noted: P. falciparum Indochina infected RBC osmotic lysis, higher = more signal, called active from +8 up or from −8 down.
Assay [4] in a line: plasmodial surface anion channel blockers, osmotic lysis – cell-based, P. falciparum Indochina, OD700, 2 h, primary screen (AID 1155).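 Further: lysis reports solute entry through the parasite surface anion channel PSAC.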 The following applies: P. falciparum Indochina infected erythrocytes, higher = more signal, called active from +8 up or from −8 down.
Assay [5] in a line: changes in parasitized red cell lysis, either direction – P. falciparum Indochina, OD700, 3 h, PSAC antagonist project, primary screen (AID 1156). The following applies: P. falciparum-infected erythrocytes, osmotic lysis, higher = more signal, called active from +8 up or from −8 down.
The nature of assay [6]: plasmodial surface anion channel blockers, osmotic lysis – cell-based, P. falciparum Indochina, OD700, 18 h, primary screen (AID 1157). To be noted: P. falciparum Indochina infected erythrocytes, osmotic lysis OD700, 18 h; higher = more signal, called active from +8 up or from −8 down.
Assay [7] can be described thus: S6 kinase pathway phospho-S6 level changes – cell-based, A549, cytoblot, luminescence, serum-stimulated, primary screen (AID 1158).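 Further: serum-stimulated A549 lung adenocarcinoma cells; signal is phosphorylated S6 detected by cytoblot immunostaining with HRP secondary.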 The following applies: 5 h, higher = more signal.
Assay [8] concerns the target NADPH oxidase 2 (Homo sapiens) (UniProt P04839). The assay is described as follows: compounds shifting NOX2 Amplex Red fluorescence – cell-based, HEK293-NOX2, PMA-stimulated, NOX inhibitor project, primary screen (AID 1159). Further: test concentration not given here. To be noted: 45 min, higher = more signal, called active from +8 up or from −8 down.
Assay [9] deals with NADPH oxidase 4 (Homo sapiens) (UniProt Q9NPH5). Description: compounds shifting NOX4 Amplex Red fluorescence – cell-based, HEK293-NOX4, tetracycline-induced, NOX inhibitor project, primary screen (AID 1160). To be noted: HEK293-NOX4, Amplex Red H2O2 fluorescence, 45 min; higher = more signal, called active from +8 up or from −8 down.
Sequence of NADPH oxidase 4 (Homo sapiens) (Q9NPH5 whole entry, looked up): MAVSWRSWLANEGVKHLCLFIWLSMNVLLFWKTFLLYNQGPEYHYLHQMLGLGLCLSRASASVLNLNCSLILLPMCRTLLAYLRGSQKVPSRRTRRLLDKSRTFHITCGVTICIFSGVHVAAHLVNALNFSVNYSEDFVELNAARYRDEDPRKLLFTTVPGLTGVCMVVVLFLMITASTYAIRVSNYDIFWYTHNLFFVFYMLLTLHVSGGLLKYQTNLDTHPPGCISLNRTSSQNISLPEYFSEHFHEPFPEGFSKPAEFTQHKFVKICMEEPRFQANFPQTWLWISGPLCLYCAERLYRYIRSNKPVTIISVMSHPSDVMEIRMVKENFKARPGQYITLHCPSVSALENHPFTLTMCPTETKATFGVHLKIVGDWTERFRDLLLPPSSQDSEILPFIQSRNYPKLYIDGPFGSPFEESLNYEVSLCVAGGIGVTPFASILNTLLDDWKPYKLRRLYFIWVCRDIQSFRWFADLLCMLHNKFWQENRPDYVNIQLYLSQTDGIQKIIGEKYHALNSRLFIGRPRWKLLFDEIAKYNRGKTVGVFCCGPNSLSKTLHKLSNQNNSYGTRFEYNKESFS
For assay [10], the target named is NADPH oxidase 5 (Homo sapiens) (UniProt Q96PH1). Description: compounds shifting NOX5 Amplex Red fluorescence – cell-based, HEK293-NOX5, NOX inhibitor project, primary screen (AID 1161). The following applies: HEK293-NOX5, ionomycin, 45 min, higher = more signal.
Sequence of NADPH oxidase 5 (Homo sapiens) (Q96PH1 whole entry, looked up): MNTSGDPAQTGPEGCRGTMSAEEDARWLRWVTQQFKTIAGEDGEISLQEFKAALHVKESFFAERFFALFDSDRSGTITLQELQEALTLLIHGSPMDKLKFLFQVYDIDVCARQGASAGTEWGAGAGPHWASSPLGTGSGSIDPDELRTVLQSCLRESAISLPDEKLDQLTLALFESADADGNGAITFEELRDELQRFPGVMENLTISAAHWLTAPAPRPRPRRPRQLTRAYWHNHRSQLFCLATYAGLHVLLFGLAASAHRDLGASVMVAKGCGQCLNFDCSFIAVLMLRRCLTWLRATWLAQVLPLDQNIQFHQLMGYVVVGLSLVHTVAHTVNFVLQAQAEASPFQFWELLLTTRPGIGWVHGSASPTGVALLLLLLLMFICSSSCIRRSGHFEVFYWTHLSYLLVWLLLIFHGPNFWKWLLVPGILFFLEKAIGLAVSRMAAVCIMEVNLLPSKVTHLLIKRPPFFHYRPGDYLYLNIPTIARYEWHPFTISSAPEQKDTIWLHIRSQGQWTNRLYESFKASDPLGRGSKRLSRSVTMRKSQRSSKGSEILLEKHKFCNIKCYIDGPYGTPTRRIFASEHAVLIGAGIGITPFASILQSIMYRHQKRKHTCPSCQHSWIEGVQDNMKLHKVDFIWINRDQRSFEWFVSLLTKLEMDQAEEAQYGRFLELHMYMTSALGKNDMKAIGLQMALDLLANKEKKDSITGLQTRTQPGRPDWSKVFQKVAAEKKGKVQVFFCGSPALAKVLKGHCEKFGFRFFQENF
Assay [11] is described as follows: compound effects on lung adenocarcinoma cell viability – A549, calcein-AM fluorescence, 48 h, basal, profiling panel (AID 1162). Further: test concentration not given here. To be noted: higher = more signal.
Assay [12] is described as follows: compound effects on differentiated 3T3-L1 adipocyte viability – cell-based, 3T3-L1 adipocytes, calcein-AM fluorescence, 48 h, basal, profiling panel (AID 1163). Further: test concentration not given here. To be noted: 3T3-L1 adipocytes viability, higher = more signal.
Assay [13] can be described thus: compound effects on hepatocellular carcinoma cell viability – HepG2, calcein-AM fluorescence, 48 h, basal, profiling panel (AID 1164). Further: test concentration not given here. To be noted: higher = more signal.
Assay [14] can be described thus: compound effects on multiple myeloma cell viability – MM1S, calcein-AM fluorescence, 48 h, basal, profiling panel (AID 1165).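 Further: viability of MM1S multiple myeloma cells under basal unstimulated conditions; test concentration not given here.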 The following applies: higher = more signal.
Assay [15] is described as follows: calcein-AM signal in unstimulated myeloma cells – cell-based, calcein-AM fluorescence, 48 h, PK04 Diversity Set, profiling panel (AID 1166).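 Further: cells grown under basal conditions without added stimulus; test concentration not given here.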 The following applies: RPMI8226 myeloma viability, higher = more signal.
Assay [16] in a line: JC-1 mitochondrial signal, unstimulated HepG2 cells – cell-based, JC-1 fluorescence, 24 h, 100 nL compound, profiling panel (AID 1167). Further: test concentration not given here. The following applies: HepG2 mitochondrial potential, higher = more signal.
Assay [17] can be described thus: JC-1 mitochondrial signal, unstimulated adipocytes – cell-based, JC-1 fluorescence, 3T3-L1 adipocytes, 24 h, 100 nL compound, profiling panel (AID 1168). Further: test concentration not given here. To be noted: JC-1 mitochondrial fluorescence, higher = more signal, called active from +8 up or from −8 down.
A short description of assay [18]: JC-1 mitochondrial signal, unstimulated myeloma cells – cell-based, JC-1 fluorescence, RPMI8226, 24 h, 100 nL compound, profiling panel (AID 1169). Further: test concentration not given here. The following applies: JC-1 mitochondrial potential fluorescence, higher = more signal.
The nature of assay [19]: JC-1 mitochondrial signal, unstimulated MM1S myeloma – cell-based, JC-1 fluorescence, 24 h, 100 nL compound, profiling panel (AID 1170). Further: test concentration not given here. To be noted: MM1S mitochondrial potential, higher = more signal.
Assay [20] is described as follows: resazurin metabolic signal in A549 cells – cell-based, resazurin fluorescence, 24 h, PK04 Diversity Set, profiling panel (AID 1171). Further: test concentration not given here. To be noted: A549 viability, higher = more signal, called active from +8 up or from −8 down.

Sequence of NADPH oxidase 2 (Homo sapiens) (P04839 whole entry, looked up): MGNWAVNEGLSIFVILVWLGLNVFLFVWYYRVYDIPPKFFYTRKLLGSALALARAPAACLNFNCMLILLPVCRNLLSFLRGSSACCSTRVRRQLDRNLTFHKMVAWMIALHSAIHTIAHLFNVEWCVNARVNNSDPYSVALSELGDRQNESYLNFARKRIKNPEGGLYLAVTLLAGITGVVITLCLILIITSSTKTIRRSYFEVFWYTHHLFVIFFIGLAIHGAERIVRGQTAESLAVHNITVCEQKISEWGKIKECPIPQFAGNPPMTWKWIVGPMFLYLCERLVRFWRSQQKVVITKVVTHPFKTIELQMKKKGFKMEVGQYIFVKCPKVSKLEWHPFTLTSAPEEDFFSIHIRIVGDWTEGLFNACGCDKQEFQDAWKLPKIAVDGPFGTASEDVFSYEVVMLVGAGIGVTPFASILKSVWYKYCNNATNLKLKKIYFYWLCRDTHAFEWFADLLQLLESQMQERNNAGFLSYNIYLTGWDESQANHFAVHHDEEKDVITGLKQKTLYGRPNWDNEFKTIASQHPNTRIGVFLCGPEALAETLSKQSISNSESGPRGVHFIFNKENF

Take `C[C@@H]1CC[C@H]2C(=O)O[C@@H](COc3ccc(C(C)(C)C)cc3)CN2[C@@H]1c1ccc(Br)cc1`: the z-score in assay [1] was 0.328 (inactive); in assay [3], 0.857 (inactive); in assay [4], 0.681 (inactive); in [5], -1.34 (inactive); in [6], 0.54 (inactive); in [7], -0.0874. For the same compound, the z-score was -0.303 (inactive) in assay [8]; 0.732 (inactive) in [9]; 0.154 in assay [10]; 0.373 in [11]; 1.03 in assay [12]; 0.843 in [13]. Further, the z-score in [14] was -2.33; in [15] it was -0.391; in assay [16], -1.05; in assay [17] it was -0.391 (inactive); in assay [18], -0.509; in [19], 0.291. In addition, the z-score in assay [20] was 1.99 (inactive). Further, the composite z-score in assay [2] was -0.229.

Turning to `O=C1[C@H]2[C@H]3[C@H](O)[C@H](O)CC(=NO[C@@H]4O[C@H](CO)[C@@H](O)[C@H](O)[C@H]4O)[C@H]3CC[C@H]2C(=O)N1c1cccc(Oc2ccccc2)c1`, the z-score in assay [1] was -0.024 (inactive); in assay [3], 0.257 (inactive); in assay [4], 0.452 (inactive); in assay [5] it was 0.253 (inactive); in assay [6] it was 0.207 (inactive); in [7], -0.576. Further, the z-score was 0.7 (inactive) in assay [8]; 0.325 (inactive) in assay [9]; -0.54 in [10]; -0.0287 in assay [11]; -0.171 in assay [12]; -0.733 in assay [13]. The z-score was 0.411 in [14]; -0.782 in assay [15]; 0.629 in [16]; -0.235 (inactive) in [17]; 0.142 in assay [18]; -0.827 in assay [19]. The z-score in assay [20] was 1.08 (inactive). This compound had a composite z-score in [2] of -0.286.

Turning to `O=c1n(-c2ccccc2)c(=O)n2n1CC[C@@H]1C(=NOCc3ccccc3)[C@H]3O[C@H]3[C@@H](O)[C@@H]12`, the z-score in assay [1] is -0.422 (inactive); in assay [3], 6.33 (inactive); in assay [4], 0.0311 (inactive); in [5] it was 0.349 (inactive); in [6], 0.425 (inactive); in assay [7] it was -0.302. Besides, the z-score is -3.43 (inactive) in assay [8]; -0.13 (inactive) in assay [9]; 0.183 in [10]; 0.172 in assay [11]; -0.915 in [12]; 0.251 in [13]. For the same compound, the z-score is -0.232 in [14]; 0.169 in [15]; -0.406 in assay [16]; -0.78 (inactive) in assay [17]; -0.0915 in assay [18]; -0.531 in assay [19]. The z-score in assay [20] was -1.08 (inactive). In assay [2], this compound returned a composite z-score of -0.514.

For the compound `CCOC(=O)[C@H](Cc1ccccc1)NC(=O)CCC1CC(OC(=O)NCCc2ccc(F)cc2)CC2(CCCC(COC(=O)NCCCN3CCCC3=O)O2)O1` (stereo not given in full), the z-score was 0.141 (inactive) in [1]; -1.36 (inactive) in [3]; -0.861 (inactive) in assay [4]; -0.0494 (inactive) in assay [5]; -0.445 (inactive) in [6]; 0.94 in assay [7]. Moreover, the z-score in assay [8] is -0.232 (inactive); in assay [9], 0.192 (inactive); in [10] it was -1.09; in [11], 1.57; in assay [12], -0.0501; in assay [13], 0.43. Moreover, the z-score in [14] is 0.356; in assay [15] it was -0.335; in assay [16] it was 0.668; in assay [17], -0.182 (inactive); in assay [18], 0.437; in assay [19] it was -1.09. In assay [20], the z-score is -0.972 (inactive). Also, the composite z-score in assay [2] was -0.105.

Take `CON=C(C)CCC(=O)OC[C@H]1O[C@H](c2ccccc2)C=C[C@@H]1Oc1ccc(OC)cc1`: the z-score in assay [1] is -2.31 (inactive); in [3] it was 5.54 (inactive); in assay [4], 1.17 (inactive); in [5] it was 12.7 (active); in assay [6], 0.49 (inactive); in assay [7] it was -0.312. The z-score in [8] is -2.7 (inactive); in [9], -0.458 (inactive); in assay [10] it was -4.44; in assay [11] it was -0.208; in assay [12] it was -0.119; in assay [13], -0.646. For the same compound, the z-score in [14] was -1.32; in [15], -0.0394; in [16], -1.05; in assay [17] it was 0.0208 (inactive); in [18], 0.00696; in assay [19] it was -0.0885. Besides, the z-score in [20] was 0.525 (inactive). In assay [2], the composite z-score is -0.196.

`C[C@@H]1NC(=O)[C@@H](C)COC(=O)[C@H](C)NC(=O)[C@@H](C)COC1=O`: the z-score in assay [1] is -2.21 (inactive); in [3], 0.116 (inactive); in assay [4] it was -0.334 (inactive); in assay [5], -0.172 (inactive); in assay [6], -1.15 (inactive); in [7], 0.35. Also, the z-score in assay [8] is -0.0632 (inactive); in assay [9], -1.11 (inactive); in [10], 0.136; in assay [11], -0.838; in assay [12] it was 1.19; in assay [13] it was 0.1. Further, the z-score in assay [14] is -0.426; in assay [15], -0.604; in [16], 0.503; in [17], 0.42 (inactive); in assay [18], 0.0799; in assay [19], 0.307. Also, in [20], the z-score is 0.228 (inactive). The composite z-score in [2] is -0.248.

`C#CCCCON=C1[C@H]2CCn3c(=O)n(C)c(=O)n3[C@H]2[C@H](O)[C@@H]2O[C@H]12`: the z-score was 0.117 (inactive) in assay [1]; -0.611 (inactive) in assay [3]; 0.147 (inactive) in assay [4]; -0.354 (inactive) in assay [5]; 0.0334 (inactive) in [6]; -0.0228 in [7]. The z-score in [8] was -0.0249 (inactive); in assay [9], -0.124 (inactive); in [10], 0.71; in assay [11], 0.0083; in [12], -0.421; in assay [13], 0.716. For the same compound, the z-score in assay [14] was -0.85; in assay [15] it was -0.801; in [16], 0.398; in assay [17], 0.206 (inactive); in [18], -0.253; in [19], 0.00711. In [20], the z-score is -0.576 (inactive). This compound yielded a composite z-score in assay [2] of 0.126.

With `CO[C@H]1COC(=O)CCC[C@@H](C)[C@H](OC)COC(=O)[C@@H]2CCCN2C(=O)CC=C[C@@H]1C`, the z-score in assay [1] was -0.704 (inactive); in [3], -1.11 (inactive); in assay [4], -1.08 (inactive); in assay [5], -0.186 (inactive); in assay [6] it was -0.939 (inactive); in assay [7], -0.112. Moreover, the z-score in assay [8] is -0.336 (inactive); in assay [9], -0.00577 (inactive); in [10], 0.282; in assay [11], -0.395; in assay [12] it was 0.376; in assay [13], 0.308. The z-score in assay [14] was 0.149; in assay [15], -0.193; in assay [16] it was -0.0779; in assay [17] it was -0.0693 (inactive); in assay [18], -0.0032; in assay [19], -0.87. For the same compound, the z-score in assay [20] was -0.186 (inactive). The composite z-score in [2] is -0.005.
